Here are results for 39 compounds from the supplement of paper PMC12350171.

Counter-ions that a name gives are not always drawn. A number with no mark means an inactive call.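 How the source made its calls: active = AUC significantly below DMSO controls by Student t-fit with adjusted P under 0.01; inactive = not significantly reduced.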

This experiment relates to Haemophilus parainfluenzae. Put plainly: growth AUC normalised to DMSO control (fraction of control); higher = less growth inhibition, active = hit call of the paper. The conditions noted are these: 20 µM. The essentials: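 Pathogens passaged twice anaerobically were inoculated at a starting OD578 of 0.01 into pre-reduced mGAM plates with drug at 20 μM and 1% DMSO, sealed with breathable membranes. Haemophilus parainfluenzae medium was supplemented with hemin and NAD. OD578 was read hourly for 24 h, with three biological replicates. Growth-curve AUC was computed by the trapezoidal rule up to the exponential-to-stationary transition and normalised to DMSO controls on the same plate.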
For `Cc1c(NC(C)C)c(=O)n(-c2ccccc2)n1C` [Isopyrin hydrochloride], the “growth AUC normalised to DMSO control” value was 0.967.

For `CC(=O)Nc1c(I)c(C(=O)N[C@H]2C(O)O[C@H](CO)[C@@H](O)[C@@H]2O)c(I)c(N(C)C(C)=O)c1I` (some centres undefined) [Metrizamide], the “growth AUC normalised to DMSO control” value is 0.984.

For the compound `COC(=O)[C@@H]1[C@H]2C[C@H]3c4[nH]c5ccccc5c4CCN3C[C@@H]2CC[C@@H]1O` [Yohimbine hydrochloride], the “growth AUC normalised to DMSO control” value is 0.971.

For `CN1C(=O)CC(c2ccccc2)C1=O` (centres undefined) [Phensuximide], the “growth AUC normalised to DMSO control” value is 1.01.

Consider `C/C(=C(\CCOP(=O)(O)O)SC(=O)c1ccccc1)N(C=O)Cc1cnc(C)nc1N` [Benfotiamine], for which the “growth AUC normalised to DMSO control” value is 0.999.

As to `CC[N+](C)(CC)CCOC(=O)C1c2ccccc2Oc2ccccc21` [Methantheline bromide], the “growth AUC normalised to DMSO control” value is 1.04.

Regarding `C=CCc1ccccc1OCC(O)CNC(C)C` (centres undefined) [Alprenolol hydrochloride], the “growth AUC normalised to DMSO control” value was 1.06.

On to `COc1ccc(/C=C/C(=O)Nc2ccccc2C(=O)O)cc1OC` [Tranilast], for which the “growth AUC normalised to DMSO control” value is 1.01.

As to `Cc1nnc(SCC2=C(C(=O)O)N3C(=O)[C@@H](NC(=O)Cn4cnnn4)[C@H]3SC2)s1` [Cefazolin sodium salt], the “growth AUC normalised to DMSO control” value is 0.0609 (active).

`CCCCC1C(=O)N(c2ccccc2)N(c2ccccc2)C1=O` [Phenylbutazone]: the “growth AUC normalised to DMSO control” value is 1.02.

As for `C#C[C@]1(O)CC[C@H]2[C@@H]3CCC4=CC(=O)CC[C@@H]4[C@H]3CC[C@@]21CC` [(D-) Norgestrel], the “growth AUC normalised to DMSO control” value is 0.969.

`CC(C(=O)O)c1ccc(C(=O)c2ccccc2)s1` (centres undefined) [Tiaprofenic acid]: the “growth AUC normalised to DMSO control” value is 1.

Consider `CN(C)CCC=C1c2ccccc2C=Cc2ccccc21` [Cyclobenzaprine hydrochloride], for which the “growth AUC normalised to DMSO control” value is 0.893.

Regarding `Clc1ccc(CO/N=C(\Cn2ccnc2)c2ccc(Cl)cc2Cl)c(Cl)c1` [Oxiconazole nitrate], the “growth AUC normalised to DMSO control” value is 1.01.

As to `COc1cc([C@@H]2c3cc4c(cc3[C@@H](O[C@@H]3O[C@@H]5CO[C@@H](C)O[C@H]5[C@H](O)[C@H]3O)[C@H]3COC(=O)[C@H]23)OCO4)cc(OC)c1O` [Etoposide], the “growth AUC normalised to DMSO control” value is 1.03.

As to `Nc1nc2c(ncn2COCCO)c(=O)[nH]1` [Acyclovir], the “growth AUC normalised to DMSO control” value is 1.01.

Take `NCc1ccc(S(N)(=O)=O)cc1` [Mafenide hydrochloride]: the “growth AUC normalised to DMSO control” value was 1.

As to `CCN(CC)CCNC(=O)c1cc(S(C)(=O)=O)ccc1OC` [Tiapride hydrochloride], the “growth AUC normalised to DMSO control” value is 0.993.

As for `Cc1ccc(S(=O)(=O)NC(=O)NN2CCCCCC2)cc1` [Tolazamide], the “growth AUC normalised to DMSO control” value was 1.04.

On to `CCN(CC)CCOC(=O)C1(C2CCCCC2)CCCCC1` [Dicyclomine hydrochloride], for which the “growth AUC normalised to DMSO control” value was 0.87.

As to `Nc1ncnc2c1ncn2C1OC(COP(=O)(O)O)C(O)C1O` (centres undefined) [Adenosine 5'-monophosphate monohydrate], the “growth AUC normalised to DMSO control” value was 0.982.

On to `COc1cc(C(=O)NS(=O)(=O)c2ccccc2C)ccc1Cc1cn(C)c2ccc(NC(=O)OC3CCCC3)cc12` [Zafirlukast], for which the “growth AUC normalised to DMSO control” value was 0.825.

With `C[C@H](CCC(=O)O)[C@H]1CC[C@H]2[C@@H]3C(=O)C[C@@H]4CC(=O)CC[C@]4(C)[C@H]3CC(=O)[C@]12C` [Dehydrocholic acid], the “growth AUC normalised to DMSO control” value was 0.972.

Consider `CNCCC(Oc1ccc(C(F)(F)F)cc1)c1ccccc1` (centres undefined) [Fluoxetine hydrochloride], for which the “growth AUC normalised to DMSO control” value was 1.

Regarding `Cc1cc(=O)oc2cc(O)ccc12` [Hymecromone], the “growth AUC normalised to DMSO control” value is 1.

For the compound `C(=C\c1ccccc1)/CN1CCN(C(c2ccccc2)c2ccccc2)CC1` [Cinnarizine], the “growth AUC normalised to DMSO control” value was 0.817.

For `CN(C)CCC(c1ccccc1)c1ccccn1` (centres undefined) [Pheniramine maleate], the “growth AUC normalised to DMSO control” value is 0.999.

In the case of `COc1ccc2c3c1O[C@H]1C[C@@H](O)C=C[C@@]31CCN(C)C2` [Galanthamine hydrobromide], the “growth AUC normalised to DMSO control” value was 0.988.

Consider `OCC(O)CN1CCN(c2ccccc2)CC1` (centres undefined) [Dropropizine], for which the “growth AUC normalised to DMSO control” value is 1.07.

For the compound `COC(=O)C1=C(C)NC(C)=C(C(=O)OC)C1c1ccccc1[N+](=O)[O-]` [Nifedipine], the “growth AUC normalised to DMSO control” value was 0.998.

In the case of `C#C[C@]1(O)CC[C@H]2[C@@H]3CCC4=C(CCC(=O)C4)[C@H]3CC[C@@]21C` [Norethynodrel], the “growth AUC normalised to DMSO control” value is 0.989.

Consider `Nc1nc(=O)c2nc(CNc3ccc(C(=O)N[C@@H](CCC(=O)O)C(=O)O)cc3)cnc2[nH]1` [Folic acid], for which the “growth AUC normalised to DMSO control” value is 0.978.

With `CCOc1ccc(Cc2nccc3cc(OCC)c(OCC)cc23)cc1OCC` [Ethaverine hydrochloride], the “growth AUC normalised to DMSO control” value was 1.02.

In the case of `CC(C)(C(=O)O)c1ccc(C(O)CCCN2CCC(C(O)(c3ccccc3)c3ccccc3)CC2)cc1` (centres undefined) [Fexofenadine hydrochloride], the “growth AUC normalised to DMSO control” value was 1.01.

For the compound `N=C(N)NCC1COC2(CCCCC2)O1` (centres undefined) [Guanadrel sulfate], the “growth AUC normalised to DMSO control” value was 0.967.

For `CC(=O)O[C@]1(C(C)=O)CC[C@H]2[C@@H]3C=C(Cl)C4=CC(=O)[C@@H]5C[C@@H]5[C@]4(C)[C@H]3CC[C@@]21C` [Cyproterone acetate], the “growth AUC normalised to DMSO control” value is 1.01.

On to `COc1ccc(C(=O)c2ccccc2)c(O)c1` [Oxybenzone], for which the “growth AUC normalised to DMSO control” value is 1.06.

As to `CN(C)c1nc(N(C)C)nc(N(C)C)n1` [Altretamine], the “growth AUC normalised to DMSO control” value was 1.05.

As for `CCCNC(C)(C)COC(=O)c1ccccc1` [Meprylcaine hydrochloride], the “growth AUC normalised to DMSO control” value was 1.03.
